# Assay results from PubChem BioAssay.
# Active and inactive are the calls of the source.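 Rule for the calls, unless noted: active = inhibition above 20% together with a positive visual image hit; inconclusive = visual image hit but inhibition not above 20%; inactive = no visual image hit.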
# What was measured:
# [1] = inhibitors of TNFa-induced NFkB p65 translocation, primary screen, imaging, HUVEC, MLSMR starter and 10KST1 sets (AID 438); details: HUVEC TNFa-induced p65 nuclear translocation; cell count: measured here: nuclei count (cytotoxicity indicator), at 2.08 µM; inhibition: at 2 µM, stronger effect = higher value, 0% TNFa-plus-vehicle, 100% no-TNFa wells;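 note: compound added about 3h40 before a 20 min TNFalpha stimulation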;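 for inhibition: signal is the nuclear over cytoplasmic p65 intensity ratio per well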
# [2] = reduction of polyQ htt aggregates in cells – imaging, exon1htt(103Q)mCFP cells, high-content imaging, primary screen (AID 483;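 active = visual image review flags a hit and inhibition of aggregation exceeds 20%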;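 note: compound exposure lasted 3 days before fixation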;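 for nuclei count: percent of the per-plate median nuclei count of sample wells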); details: exon1htt(103Q)mCFP cell line, aggregate imaging, at 2 µM; inhibition of aggregation: stronger effect = higher value; nuclei count: measured here: cell count, toxicity
# [3] = endothelial E-selectin expression blockers – imaging, HUVEC, immunofluorescence, MLSMR starter and 10KST1 sets, primary screen (AID 487;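 active = visually confirmed hit in the image check and inhibition above 20%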;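 for inhibition: signal is fraction of cell area covered by stained E-selectin grains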;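 for nuclei count: 100% = median nuclei count of all wells on the same plate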); details: HUVEC TNFalpha-induced E-selectin immunofluorescence imaging, at 2 µM; inhibition: stronger effect = higher value; nuclei count: measured here: cell number, toxicity
# [4] = molecular target: Voltage-gated potassium channel subunit beta-2 (Rattus norvegicus) (UniProt P62483); experiment: inhibitors of rat Kvbeta2 reductase activity – biochemical, NADPH fluorescence, primary screen (AID 622;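 active = fluorescence slope higher than the sample average by over 3 SD, cut at about -0.22 in these data, passing the limit was not always enough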;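 note: slope of raw intensity against log time taken from 70 to 1610 s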); details: recombinant KvBeta, 4-cyanobenzaldehyde reduction, at 10 µM, stronger effect = higher value
# [5] = molecular target: Voltage-gated potassium channel subunit beta-2 (Rattus norvegicus) (UniProt P62483); experiment: enhancers of rat Kvbeta2 NADPH turnover – biochemical, NADPH fluorescence, primary screen (AID 623;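 active = NADPH fluorescence slope more negative than the mean of all samples by about 3 SD, 99.7% confidence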;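 note: fluorescence intensity change per second fitted from 20 to 320 s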); details: Recombinant KvBeta, NADPH fluorescence decrease slope, 10 min; at 10 µM; stronger effect = lower value
# [6] = molecular target: Alpha-2C adrenergic receptor (Homo sapiens) (UniProt P18825); experiment: compounds altering alpha2C-coupled GIRK flux – cell-based, HEK293 alpha2C/GIRK1/2, thallium flux, primary screen (AID 624;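 active = fluorescence slope after compound addition differing from the mean of all screened samples at 99.7% confidence, in either direction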;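 note: slope of fluorescence ratio to pre-addition baseline per second over 15 to 24 s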); details: thallium flux BTC fluorescence, at 10 µM, actives lie on both sides
# [7] = blockers of RIG-like receptor reporter activation – cell-based, Sendai virus stimulus, luciferase, 10K MLSCN set, TLR/RLR signaling modifier project, primary screen (AID 602276;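 active = inhibition at or above 50% at 10 µM; inactive = inhibition below 50%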;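 note: firefly luciferase from ISG56 promoter only with Renilla not read in this screen; 0% = Sendai virus plus DMSO and 100% = medium plus DMSO without virus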); details: HEK293 RL24 IRF3 luciferase reporter, at 10 µM, stronger effect = higher value
# [8] = TLR3 IRF3 reporter activation blockers – cell-based, poly I:C stimulus, luciferase, 10K MLSCN set, primary screen (AID 602277;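 active = inhibition of the reporter signal at or above 50%; inactive = inhibition below 50%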); details: HEK293-TLR3 RL24 IRF3 luciferase reporter, at 10 µM, stronger effect = higher value
# Sequence of Voltage-gated potassium channel subunit beta-2 (Rattus norvegicus) (P62483 whole entry, looked up): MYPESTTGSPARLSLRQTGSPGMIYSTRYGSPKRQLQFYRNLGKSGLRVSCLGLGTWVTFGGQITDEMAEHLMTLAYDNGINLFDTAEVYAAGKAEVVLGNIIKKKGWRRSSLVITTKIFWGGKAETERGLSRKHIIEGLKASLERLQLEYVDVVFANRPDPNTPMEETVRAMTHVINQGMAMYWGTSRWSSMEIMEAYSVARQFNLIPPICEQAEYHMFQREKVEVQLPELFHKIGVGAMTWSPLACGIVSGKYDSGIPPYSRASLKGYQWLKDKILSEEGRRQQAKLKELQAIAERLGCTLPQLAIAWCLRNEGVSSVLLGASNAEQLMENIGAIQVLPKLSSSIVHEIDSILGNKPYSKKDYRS
# Sequence of Alpha-2C adrenergic receptor (Homo sapiens) (P18825 whole entry, looked up): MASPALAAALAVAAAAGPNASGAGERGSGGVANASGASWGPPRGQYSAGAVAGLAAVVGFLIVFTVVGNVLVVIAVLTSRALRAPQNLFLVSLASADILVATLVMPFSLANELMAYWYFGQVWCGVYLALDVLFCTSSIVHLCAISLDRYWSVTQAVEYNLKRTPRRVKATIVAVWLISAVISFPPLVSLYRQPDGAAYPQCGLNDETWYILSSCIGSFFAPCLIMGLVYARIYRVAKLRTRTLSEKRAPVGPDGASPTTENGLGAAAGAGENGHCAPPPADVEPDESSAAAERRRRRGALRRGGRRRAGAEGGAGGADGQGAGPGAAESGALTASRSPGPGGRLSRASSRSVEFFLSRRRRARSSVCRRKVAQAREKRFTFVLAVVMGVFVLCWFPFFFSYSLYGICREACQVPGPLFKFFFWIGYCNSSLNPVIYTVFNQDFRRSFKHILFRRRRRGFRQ
SMILES,cell count [1],inhibition [1],inhibition of aggregation [2],nuclei count [2],inhibition [3],nuclei count [3],fluorescence slope [4],NADPH fluorescence slope [5],slope [6],inhibition [7],inhibition [8]
COc1cc(C2c3c(oc4ccccc4c3=O)C(=O)N2c2ccc(C)cn2)ccc1O (centres undefined),464,2.1% (inactive),8.8% (inactive),107%,-49% (inactive),122%,-0.598 (inactive),-4.5e-05 (inactive),0.00645 (inactive),-5.41% (inactive),7.4% (inactive)
COc1ccc(N2CCN(Cc3cc(=O)oc4cc(C)c(Cl)c(C)c34)CC2)cc1,604,0.3% (inactive),8.9% (inactive),104%,19% (inactive),93.1%,-0.388 (inactive),1.5e-05 (inactive),0.00505 (inactive),17.9% (inactive),12% (inactive)
Cc1cccc(-c2c3c(=O)n(C)c(=O)n(C)c3cn2-c2ccc(O)cc2)c1,363,-2.8% (inactive),30.8% (inactive),90.3%,-49.7% (inactive),98.7%,-0.579 (inactive),-2.6e-05 (inactive),0.00566 (inactive),6.51% (inactive),17.1% (inactive)
Cc1ccccc1C1CC(c2ccccc2)Nc2ncnn21 (centres undefined),561,0% (inactive),-26.3% (inactive),92.1%,-47% (inactive),108%,-0.528 (inactive),-1.4e-06 (inactive),0.00646 (inactive),3.07% (inactive),15.7% (inactive)
COC(=O)c1ccc(CSc2nc3c(cnn3-c3ccc(F)cc3)c(=O)[nH]2)o1,653,-12.7% (inactive),-1.4% (inactive),106%,-44.8% (inactive),113%,-0.545 (inactive),5.2e-05 (inactive),0.00536 (inactive),-5.97% (inactive),18.8% (inactive)
O=C(Nc1ccc(Br)cc1F)c1sccc1-n1cccc1,616,-12.7% (inactive),-18.9% (inactive),103%,-10.6% (inactive),110%,-0.397 (inactive),-3.4e-05 (inactive),0.00385 (inactive),-1.64% (inactive),-17.5% (inactive)
CCCCn1c(=O)[nH]c(=O)c2c1nc(COc1ccc(C#N)cc1)n2CCC,337,3.4% (inactive),-40.4% (inactive),97.4%,32.8% (inactive),110%,-0.538 (inactive),6.8e-06 (inactive),0.00653 (inactive),10.1% (inactive),30.2% (inactive)
CCCOC(=O)c1[nH]c2c(c1C)C(=O)CC(c1cc(OC)c(OC)c(OC)c1)C2 (centres undefined),803,1.2% (inactive),2.2% (inactive),114%,-90.3% (inactive),118%,-0.567 (inactive),-2.6e-05 (inactive),0.00599 (inactive),0.863% (inactive),-18.2% (inactive)
O=C(CCn1c(=O)oc2ccccc21)N1CCCCCC1,776,-23.3% (inactive),-23.8% (inactive),123%,-26.2% (inactive),123%,-0.316 (inactive),-5.9e-05 (inactive),0.00656 (inactive),-8.11% (inactive),-6.91% (inactive)
Cc1cc(C(=O)N2CCN(C/C=C/c3ccccc3)CC2)no1,242,8.7% (inactive),-4.4% (inactive),101%,11.3% (inactive),98.6%,-0.465 (inactive),1.9e-06 (inactive),0.0056 (inactive),13% (inactive),25.3% (inactive)
COc1ccccc1CN1C(=S)SC(C)(C)C1NO (centres undefined),487,10.4% (inactive),-2.9% (inactive),88.5%,30.1% (inactive),105%,-0.499 (inactive),-3.5e-05 (inactive),0.00451 (inactive),15.8% (inactive),21.5% (inactive)
N#Cc1nc(-c2ccco2)oc1NCc1ccco1,658,-9.1% (inactive),-10.1% (inactive),120%,-12.2% (inactive),98.2%,-0.375 (inactive),5.2e-05 (inactive),0.00582 (inactive),-2.68% (inactive),-30.9% (inactive)
CCOc1ccc(N2CC(C(=O)Nc3cccc(C)c3C)CC2=O)cc1 (centres undefined),694,0.6% (inactive),12.5% (inactive),85.4%,-61.5% (inactive),114%,-0.608 (inactive),-1.8e-05 (inactive),0.00361 (inactive),8.36% (inactive),8.88% (inactive)
COc1ccc2c(c1OC)C(=O)OC2CC(=O)c1ccc(O)cc1 (centres undefined),556,-1.1% (inactive),-3.9% (inactive),114%,43.4% (inactive),42.6%,-0.447 (inactive),-4.1e-05 (inactive),0.00258 (inactive),4.78% (inactive),26.9% (inactive)
